Assay outcomes from PubChem BioAssay.
Shown is part of a subset that was picked to be rich in hits.
Pf Dd2 growth – blocks in vitro growth of P. falciparum Dd2; AID 1347417; P. falciparum Dd2 growth, SYBR Green, 72 h; Potency, µM (series often up to 28.9 µM), hits mostly inhibitors; 4.3% of 120,000 active; active = well fitted inhibition curve with a large enough effect; also: nearly all actives have a fitted effect of over 65% in size
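Infected erythrocytes (Dd2, 0.3% parasitemia, 2.5% hematocrit final) are added to compound in RPMI-1640/Albumax II medium, grown 72 h at 37C in low oxygen, then lysed with saponin/Triton-X containing SYBR Green and read by fluorescence.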
Of the large screens only hits and unclear results are named; the others gave an inactive call.

COC(=O)N1CCC(c2nn(-c3ccc(OC)cc3)c(=O)[nH]2)CC1	none
COCc1nc(NCCc2nc(-c3ccccn3)no2)c2cnn(C)c2n1	none
Cc1cccc2c1nc1n2[C@@H](CNC2CCOCC2)COC1	none
CN(Cc1ccccn1)Cc1ccccc1C(F)(F)F	none
COCCN1C(=O)c2ccccc2C(C(=O)Nc2nncs2)C12CCCCC2 (centres undefined)	none
Cc1nc(-c2ccncc2)ncc1C(C)NC(=O)C1=NN(C)C(=O)CC1 (centres undefined)	none
CN(C)c1nccnc1OC1CCN(C(=O)c2ccccc2)C1 (centres undefined)	none
O=C(NCC1CCCO1)c1ccc(CN2C(=O)NC3(CCOCC3)C2=O)cc1 (centres undefined)	none
O=C(Nc1ccc(F)c(Cl)c1)N(Cc1ccc2c(c1)OCO2)C1CCN(Cc2ccccc2)CC1	Pf Dd2 growth 8.9µM
COc1ccc(CN[C@@H]2C=C[C@@H](c3c(C)nn(-c4ccccc4)c3C)C2)cc1	Pf Dd2 growth 6.3µM
COc1ccc(-c2cc3nc(C)c(CCC(=O)N4CCN(c5ccccc5)CC4)c(C)n3n2)c(OC)c1	none
O=C([C@@H]1C[C@H](Oc2cccnc2)CN1S(=O)(=O)c1ccccc1)N1CCOCC1	none
CC1(C)[C@H]2CC[C@@H](CN[S+](=O)([O-])c3ccccc3)[C@@H]1C2	Pf Dd2 growth 11µM
Cc1noc(C)c1CN1CC(C(=O)NCc2ccncc2)C2(CCOCC2)C1 (centres undefined)	none
CCS(=O)(=O)N1CCC(Cc2nncn2C)C1 (centres undefined)	none
CCOC(=O)c1c(S(=O)(=O)N2CCCC(C(=O)N3CCN(c4cccc(C)c4C)CC3)C2)c(C)n(C)c1C (centres undefined)	Pf Dd2 growth 1.1µM
CCN1CCC(N(Cc2ccc(F)cc2)C(=O)Nc2ccc(C)c(F)c2)CC1	Pf Dd2 growth 11.2µM
O=C(NCc1cccc(F)c1)c1cnc2c(c1)N(C(=O)Cc1cccc(C(F)(F)F)c1)CCC2	none
Cc1ccc(-n2ncc(C(=O)NCCN3CCC(Cc4ccccc4)CC3)c2C2CCN(C(=O)OC(C)(C)C)CC2)cc1	Pf Dd2 growth 3.2µM
CCn1cc(-c2ccc(OC)cc2)cc1C(=O)NC(C)c1cccnc1 (centres undefined)	none
Cc1ccc2onc(CC(=O)Nc3cccc(C(F)(F)F)c3)c2c1	Pf Dd2 growth 11.2µM
COc1cccc(CN2C(=O)C3(SCC(=O)N3c3ccc(C(C)C)cc3)c3ccccc32)c1 (centres undefined)	none
O=C(Nc1ccc(F)cc1F)N1CCC(OC2CCN(Cc3ccccc3)CC2)CC1	none
CCCC(=O)N1Cc2ccccc2CC2(CCCN2CCC)C1 (centres undefined)	Pf Dd2 growth 8.9µM
COCCNC(=O)c1ccc2c(c1)N(Cc1cccc(Cl)c1)C(=O)c1ccccc1S2=O (centres undefined)	none
Cc1cccc2c(C3CCN(C(=O)c4c(Cl)cc(Cl)cc4Cl)CC3)c[nH]c12	none
O=C(NCCc1nc(Cc2ccccc2)no1)[C@H]1CCC[C@H](O)C1	none
CC(C)CN1CCC(O)(c2csc(CN(C)Cc3cccnc3)n2)CC1	none
CCn1c2c(c(=O)n3ncc(C(=O)N4CCN(c5ccc(C(C)=O)cc5)CC4)c13)CN(Cc1ccc(OC)cc1)CC2	Pf Dd2 growth 10µM
CCCC(=O)N1Cc2ccccc2CC2(CCCCN2CC)C1 (centres undefined)	Pf Dd2 growth 10µM
Cc1nn(C)cc1C(=O)N[C@@H]1CN(S(C)(=O)=O)C[C@H]1CN(C)C	none
CCOc1ccc(C(=O)N2CCC3(CC2)C(=O)N(C)c2ccccc23)cc1OCC	Pf Dd2 growth 13µM
O=C1c2ccccc2CN1C1CCN([S+](=O)([O-])c2cccs2)CC1	none
CC(C)N1C(=O)C2(CCCCC2)C1C(=O)N1CCN(c2ccccc2)CC1 (centres undefined)	none
Cc1cccc(CNC(=O)c2oc3c(c2C)-c2nn(Cc4ccccc4Cl)cc2CC3)c1	none
CC(C)C(=O)N1CC(Oc2ccccc2-c2nc(C3CC3)no2)C1	none
O=C1Nc2ccccc2C12CCN(c1cc(C3CC(O)C3)ncn1)CC2 (centres undefined)	none
COc1ccc(-c2nn(-c3ccccc3C)cc2CN(C)CCN2CCOCC2)cc1F	Pf Dd2 growth 11.2µM
COc1ccc(Cl)cc1-n1nc(C2CC2)nc1C(C)Cn1cncn1 (centres undefined)	none
OC[C@@H]1CNC[C@H]1C1CCN(Cc2cccc(C(F)(F)F)c2)CC1	none
N#Cc1ccc(C(=O)N2CCCCCCNC(=O)CC2)cc1	none
CN1C[C@H](NC(=O)Nc2ccccc2)CCC[C@@H](C(=O)NCc2cc(F)cc(F)c2)CC1=O	none
Cc1ccsc1CN1CCCC2(Cc3ccccc3CNC2=O)C1 (centres undefined)	none
COc1ccccc1-c1[nH]nc2ncc(-c3ccccc3F)nc12	none
Cc1cccc(CN2C(=O)c3ccccc3S(=O)(=O)c3ccc(C(=O)NCCC4=CCCCC4)cc32)c1	none
CNC(=O)N1CC(c2noc(C3CCCN3C(=O)NCCc3ccccc3)n2)C1 (centres undefined)	none
CCOc1ccc(NC(=O)Cn2cc(C(=O)c3ccc(C)cc3)c(=O)c3cc4c(cc32)OCO4)cc1	none
COc1ccc(-n2nc(C3CCN(Cc4ccc(N(C)C)cc4)CC3)[nH]c2=O)cc1	none
COc1ccc(-c2ccccc2NC(=O)C2CCCN2C(=O)C2(C)CC2)cc1 (centres undefined)	none
CCOC(=O)c1cccc(Nc2nc(-c3ccccc3)no2)c1	none
N#Cc1ccc(C(=O)NC2CCN(c3cc(-c4ccccc4)[nH]n3)CC2)cc1	none
COc1ccccc1-c1cc2c(ccn2Cc2ccncc2)c(N2CCOCC2)n1	none
CCOC(=O)C1=CN(CC(=O)Nc2ccccc2Cl)S(=O)(=O)N=C1C	none
COc1ccc2[nH]c(C(=O)N3CCCN(S(=O)(=O)c4ccccc4)CCC(=O)NCC3)cc2c1	Pf Dd2 growth 13µM
COCCNC(=O)[C@H]1C[C@H](Oc2cccnc2)CN1C(=O)NCCc1ccccc1	none
COc1ccc(C2Cn3nnc(C(=O)N4CCC(C(=O)NCCc5ccccc5)CC4)c3CO2)cc1 (centres undefined)	none
O=C(c1ccc2c(c1)OCO2)N1CCC2(CC1)N=C(c1ccc(Cl)cc1)NO2	Pf Dd2 growth 7.94µM
COCc1noc([C@@H]2CN(C3CCN(CC(C)C)CC3)C[C@H]2CO)n1	none
Cc1cc2nc3n(c(=O)c2n1CC(=O)Nc1ccc(Br)cc1F)CCC3	none
Cc1ccc(NC(=O)c2ccc3c(c2)N(C)C2CCCCN2C3=O)cc1F (centres undefined)	none
Cc1nc(-c2c3n(c(=O)n(CC(=O)c4ccc(Cl)cc4)c2=O)CCCC3)no1	none
COc1cc(OC)cc(-c2cc3nc(C)c(CCC(=O)Nc4ccc(C(C)=O)cc4)c(C)n3n2)c1	none
CC1CCN(CCCNC(=O)CN2C(=O)CSc3ccc(S(=O)(=O)N4CCC(C)CC4)cc32)CC1	Pf Dd2 growth 8.91µM
